# Test results taken from PubChem BioAssay (NCI).
# About 83,000 compounds went through this panel and 20% of them were active in at least one assay; those are over-represented in the sample as a whole.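 Single-concentration screen, 48 h exposure, 96-well plates. Endpoint: percent growth. Below 10 = active.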 Values without a mark were called inactive. Active and inactive are the calls of the source. Where a SMILES comes first, the peptide text is derived from it. [ ]: non-standard residue; d: D form. ξ: configuration not given here. ξD = NC(CC(=O)O)C(=O)O
# Key:
# Test in all cases: NCI-60 one-dose screen, 48 h (100 = growth as untreated, 0 = no growth, -100 = all killed)
# Conditions in all cases: 10 µM unless noted
# NCI-H23 lung = tested on: NCI-H23 lung
# NCI-H226 lung = tested on: NCI-H226 lung
# HOP-62 NSCLC = tested on: HOP-62 NSCLC
# NCI-H460 lung = tested on: NCI-H460 lung
# HOP-92 NSCLC = tested on: HOP-92 NSCLC
# NCI-H522 lung = tested on: NCI-H522 lung
# A549/ATCC NSCLC = tested on: A549/ATCC NSCLC
# 786-0 renal = tested on: 786-0 renal
# NCI-H322M lung = tested on: NCI-H322M lung
# COLO 205 colon = tested on: COLO 205 colon
Compound,growth (NCI-H23 lung),growth (NCI-H226 lung),growth (HOP-62 NSCLC),growth (NCI-H460 lung),growth (HOP-92 NSCLC),growth (NCI-H522 lung),growth (A549/ATCC NSCLC),growth (786-0 renal),growth (NCI-H322M lung),growth (COLO 205 colon)
Oc1cc(Cl)ccc1Cc1ccc(Cl)cc1O,20.6%,96.6%,60.5%,46%,-14.4% (active),33.8%,73.7%,92.8%,,
CCC1CCCCN1C(=S)N/N=C(\C)c1ccccn1 (stereo unspecified),20.8%,7.86% (active),,-38.7% (active),,-18.6% (active),,11.3%,8.13% (active),-37.5% (active)
O=[N+]([O-])/C(=C/c1ccccc1)c1ccccc1,99.4%,97.5%,,,99.9%,83%,101%,97.9%,106%,112%
NCC(=O)NC(CC(=O)O)C(=O)O (stereo unspecified) (H-Gly-[ξD]-OH),108%,100%,,,100%,87.1%,103%,100%,104%,119%
O=C1C=CC(O)=CC1=P(c1ccccc1)(c1ccccc1)c1ccccc1,94.6%,88.8%,,73.6%,,81.8%,,87.9%,83.3%,105%
O=C(c1ccccc1)N(CCCl)C(=O)N(CCCl)C(=O)c1ccccc1,93.7%,93.7%,91.5%,108%,62.3%,85.7%,95.7%,103%,,99.9%
CCCCCCCCCCCCSC(=N)N,87.4%,107%,58.3%,-28% (active),-22.4% (active),88.5%,40.9%,-37.7% (active),,-95.1% (active)
CCOc1ccc(Nc2nc3c(s2)C(=O)c2ccccc2C3=O)cc1,41.9%,87%,113%,94.4%,85.1%,51.5%,94%,108%,,100%
Cc1ccc2cccc(OC(=O)Nc3cccc(C(F)(F)F)c3)c2n1,37.1%,67.7%,,27.5%,,37.2%,,78.6%,88.7%,62.3%
CCN(CC)CCNc1ccc([N+](=O)[O-])c2sc3ccccc3c(=O)c12,34.6%,18.4%,16.9%,3.12% (active),16.9%,12.7%,7.92% (active),37.2%,,1.96% (active)
CN(Cc1ccccc1)c1ccc(SC#N)cc1,89.8%,111%,,86.6%,59.7%,45.5%,,79.4%,94.7%,66.4%
CC(C)Nc1ccc(Nc2ccc(NC(C)C)cc2)cc1,25.9%,51.8%,,24.7%,72.6%,35.2%,,66%,84.6%,25.8%
N#CC(=C1SCS1)[N+](=O)[O-],43.9%,75.3%,41.7%,-6.65% (active),63%,-40.3% (active),20.9%,21.8%,,-21.5% (active)
C/C(=N/NC(N)=S)c1ccc(C)cc1,95.4%,83.5%,,100%,,94.5%,87.6%,101%,106%,99.1%
CCOc1ccc(C(CN2CCOCC2)C(C)=O)cc1OC (stereo unspecified),98.9%,98.9%,104%,108%,102%,-51.6% (active),101%,63.7%,,58%
COC1=CC(=O)c2c(O)c3c(c(O)c2C1=O)CC(C)(O)OC3 (stereo unspecified),-27% (active),90.1%,9.06% (active),4.74% (active),-16.4% (active),14.7%,2.13% (active),34%,,-61.7% (active)
CCCCCC/C=C1\CCC(CN2CCCC2)C1=O (stereo unspecified),99.9%,95.5%,,,90.5%,93.5%,93%,77.4%,106%,
Cn1c(-c2ccccc2)c(/C=C/C2=[N+](C)c3ccccc3C2(C)C)c2ccccc21,7.45% (active),13.5%,,,-17.1% (active),-28.6% (active),6.27% (active),24.2%,50.3%,-83.9% (active)
c1ccc(-c2cc3cc4ccccc4cn3c2)cc1,89.3%,73.1%,,88.3%,76.5%,79.4%,,102%,99.6%,95.1%
CC(=O)OC1CC2CCC1(C)C2(C)C (stereo unspecified),104%,103%,,,84.1%,,101%,111%,,108%
COC1CC(C)C(OC)c2cc(O)cc(c2O)NC(=O)/C(C)=C/C=C\C(C)C(OC(N)=O)/C(C)=C\C(C)C1OC (stereo unspecified),39.4%,47.8%,37.9%,,11.4%,-67.4% (active),13.3%,31.3%,,-0.179% (active)
CC12CCC(O)CC1=CCC1C2CCC2(C)C3=NN=CC3CC12 (stereo unspecified),101%,105%,101%,125%,,105%,104%,112%,,112%
O=[N+]([O-])c1ccc(N2CCN(Cc3ccccc3)CC2)c2c1no[n+]2[O-],13%,,-31.7% (active),-70.8% (active),25.6%,-74.1% (active),-40.2% (active),-4.19% (active),69.7%,-88.2% (active)
O=C(C[P+](c1ccccc1)(c1ccccc1)c1ccccc1)c1ccccc1,91.9%,99.4%,94.7%,97.7%,55.9%,61.4%,,99.6%,,89.6%
CN=C(N)N/N=C(\c1ccccc1)c1ccc(Br)cc1,21%,15.6%,8.02% (active),6.18% (active),32.2%,-29.9% (active),,13.4%,,-55.6% (active)
CCCCCCCCCCCC1=NCCCN1CCCC,94.2%,103%,94.6%,,74.8%,97.6%,97.6%,99.1%,,98%
O=[N+]([O-])c1ccc2c(c1)Cc1ccccc1-2,99.9%,108%,,99.9%,,,,91%,,116%
CCOc1ccc2c(c1)/C(=C\C=C\C1CC(C)C3CC(OCC)CCC3N1CC)CC(C)N2CC (stereo unspecified),14.5%,18.1%,,,,-19.3% (active),4.18% (active),10.3%,,-46.7% (active)
